Calls of active or inactive are those of the source.

The nature of this assay: growth of efflux-deficient E. coli DRC39 – strain DRC39, OD650, 48 h, E. coli filamentation inducers, primary screen (AID 1179).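 Further: screen aims at cell division blockers that make cells filament.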 To be noted: E. coli DRC39 delta-acrAB growth, higher = more signal, called active from +8 up or from −8 down.
Consider `COC(=O)[C@@]1(Cc2ccc(F)cc2)[C@H]2c3cc(C(=O)N(C)C)n(Cc4ccc(O)c(OC)c4)c3C[C@H]2CN1C(=O)c1ccccc1`, for which the z-score is -1.35 (inactive).

Consider `CO[C@H]1O[C@H](CO)[C@@H](OC(=O)Nc2cccc(F)c2)[C@H](OC(=O)Nc2ccccc2-c2ccccc2)[C@H]1OC(=O)Nc1ccccc1-c1ccccc1`, for which the z-score was -0.516 (inactive).

As to `C=C(CCCC)/C(=C/C[C@H](OC(C)=O)c1ccc(OCCO)cc1)c1cc(C(=O)OC)ccc1OC`, the z-score is 0.371 (inactive).

With `COCCCNC(=O)[C@@]1(Sc2ccc(C)cc2)CC(=O)N(Cc2ccccc2Cl)[C@@H]1c1ccc(CO)cc1I`, the z-score was -0.0682 (inactive).

Regarding `COc1cccc(/C=C(\C#N)C(=O)Nc2c(C)n(C)n(-c3ccccc3)c2=O)c1`, the z-score is 1.15 (inactive).

Regarding `CS(=O)(=O)CCOC(=O)C1=CC(CCCO)=CC(C2CC2)N(Cc2cccc(OC(F)(F)F)c2)C=C1C(=O)OCCS(C)(=O)=O` (stereo not given), the z-score is 0.241 (inactive).

For `COc1ccc(C#Cc2ccc3c(c2)[C@]2(C(=O)N3)[C@H](C(=O)Nc3nc4ccccc4s3)[C@H]3C(=O)O[C@H](c4ccccc4)[C@H](c4ccccc4)N3[C@@H]2c2ccccc2OCCO)cc1`, the z-score was 0.413 (inactive).

For the molecule `C=C[C@@H](C)[C@@H](OC(=O)Nc1ccc(SC)cc1)c1ccc(OCCO)cc1`, the z-score is -0.504 (inactive).

Take `CC(=O)N1CC(C(O)C2C=CC3C(=O)NC(=O)C3N2Nc2ccc(Cl)cc2Cl)c2ccccc21` (stereo not given): the z-score is -0.547 (inactive).

For `CC(C)C[C@@H]1NC(=O)[C@H]2C[C@@H](C(=O)NCCCCCN)[C@@H](c3cccc(OCCO)c3)N2C1=O`, the z-score was 1.61 (inactive).

The values are drawn from PubChem BioAssay.
